# LDHA inh: blocks human lactate dehydrogenase A. P00338. activity change, % (values are at about 110 or 230 µM). 480,000 compounds, 0.15% hits. purified LDHA, NADH/diaphorase-resazurin fluorescence; active compounds read low; in the data active = activity change below about -30%; inconclusive = mostly about -25% to -30%;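 note: plate controls were DMSO wells for no effect and wells without enzyme for full effect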
#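 Human LDH5 (2 nM) was incubated with 0.06 mM NADH and 0.2 mM pyruvate for 5 min at room temperature in Tris pH 7.4. Remaining NADH was coupled through diaphorase/resazurin, and resorufin fluorescence was read at 0 and 20 min.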
# D2 antagonist: antagonists of human D2 dopamine receptor; inhibition, % at 10 µM; 340,000 compounds, 2% hits; HEK293 TREx D2 cells, calcium flux, dopamine EC80; P14416; AID 485344; in the data active = inhibition above about 30%; inactive = below that, where a call was filed; note: 0% is about no effect
# Target sequence (P14416 whole entry, looked up): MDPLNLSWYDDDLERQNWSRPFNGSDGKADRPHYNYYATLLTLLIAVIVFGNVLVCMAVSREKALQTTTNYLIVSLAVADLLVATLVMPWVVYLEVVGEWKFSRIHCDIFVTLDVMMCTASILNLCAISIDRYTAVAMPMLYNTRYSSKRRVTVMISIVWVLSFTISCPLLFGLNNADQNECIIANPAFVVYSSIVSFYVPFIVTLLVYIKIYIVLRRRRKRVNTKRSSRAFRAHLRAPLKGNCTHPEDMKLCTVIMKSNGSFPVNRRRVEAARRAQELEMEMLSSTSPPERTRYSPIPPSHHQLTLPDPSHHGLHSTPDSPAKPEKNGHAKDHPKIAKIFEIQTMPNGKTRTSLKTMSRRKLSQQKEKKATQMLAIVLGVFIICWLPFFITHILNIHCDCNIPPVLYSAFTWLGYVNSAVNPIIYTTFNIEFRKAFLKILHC
#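 HEK293 T-REx D2 cells, tet-induced, calcium dye no-wash. Cpd pintool add, 180 s kinetic, then EC80 DA, 180 s kinetic. Ca flux read.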
# D2 ag-1: activates the human D2 dopamine receptor. P14416. DiscoveRx PathHunter D2 beta-arrestin, luminescence, 90 min; 100% = 57 uM dopamine signal. activation, % (no concentration beside the values). 360,000 compounds, 0.084% hits. AID 624465; in the data active = activation above about 40%; inconclusive = between about 15% and that limit
#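 DiscoveRx PathHunter D2 beta-arrestin cells (2,100/well) attached overnight, then compound-stimulated 90 min at 37 C in HBSS/10 mM HEPES/0.1% Tween-20 buffer; beta-galactosidase complementation read by luminescence after 1 h at ambient temperature. Dopamine 57 uM final (EC100) as control.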
# D2 ag-2: D2 dopamine receptor (human) agonism | P14416 | HEK293 T-REx D2 cells, calcium flux agonist mode | activation, % at 2 µM | 340,000 compounds, 0.53% hits;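 active = activation over 3 SD above normal in the single-dose calcium agonist read, cut at about 30% in these data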; note: 0% is about no effect
#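 Tetracycline-induced HEK293 Trex cells with D2 receptor force-coupled to calcium signaling, plated overnight at 30 C and loaded with no-wash calcium dye. Calcium flux read kinetically for 180 s after compound addition; responses flag agonists.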
# D2 PAM-1: positively modulates the human D2 dopamine receptor allosterically. P14416. potentiation, % at 10 µM. HEK293 T-REx D2, calcium flux, EC20 dopamine potentiation. 340,000 compounds, 0.34% hits;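 active = potentiation over 3 SD above the plate norm, cut at about 30% in these data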; note: 0% is about no effect
#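 Tetracycline-induced HEK293 T-REx cells force-coupled to calcium signalling expressed D2; compounds were pin-added after a 10 s baseline, read kinetically 180 s, then an EC20 dopamine challenge followed with a further 180 s calcium read.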
# D2 PAM-2: human D2 receptor positive allosteric modulation | AID 624464 | P14416 | DiscoveRx D2 beta-arrestin cells, luminescence, 90 min; 100% = 57 uM dopamine signal | potentiation, % (test concentration not listed) | 360,000 compounds, 0.23% hits; in the data active = potentiation above about 50%; inconclusive = mostly about 30% to 49%
#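 D2 cells co-treated with compound plus 50 nM dopamine (EC20) for 90 min at 37 deg C to detect potentiation. Beta-arrestin recruitment was read as enzyme-fragment luminescence after 1 h at ambient temperature. Full response was set by 57 uM dopamine.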
# D3 arrestin ag: activates human D3 dopamine receptor beta-arrestin recruitment | shares compounds with D2 ag-2 | DiscoveRx D3 beta-arrestin cells, luminescence, 90 min | Potency, µM (top dose mostly 76.9 µM), for the others: at the top dose activation, usual class: activators | 2,300 compounds, 4% hits;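 note: potency is the fitted concentration of half-maximal effect; 100% = dopamine control response; nearly all actives have a fitted effect of over 70% in size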
# D2 ag-3: activates human D2 dopamine receptor in D3 counterscreen; shares compounds with D2 ag-2; DiscoveRx PathHunter D2 beta-arrestin, luminescence, 90 min; response scale: percent relative to full dopamine signal; Potency, µM (highest dose often 76.9 µM), without a hit: top-dose activation, most hits filed as activators; 2,300 compounds, 5.9% hits; AID 720507; note: potency is the fitted concentration of half-maximal effect; % of control where 0% means no effect; nearly all actives have a fitted effect of over 70% in size
# Active calls of the source: *; u = inconclusive; x = not tested or not shown. Rows were chosen to be rich in hits. Some 2.1% of all compounds tested hit in one or more screens of this group. Unless noted, calls come from the whole dose curve; as a rule, active = well fitted activation curve with a large enough effect; inconclusive = small, poorly fitted or top-dose-only effect; inactive = flat fitted curve, though single readings scatter.
SMILES,LDHA inh,D2 antagonist,D2 ag-1,D2 ag-2,D2 PAM-1,D2 PAM-2,D3 arrestin ag,D2 ag-3
O=C(/C=C/c1cccc(Br)c1)c1ccc(N2CCOCC2)cc1,10.8,x,x,x,x,x,x,x
Cc1ccccc1NC(=O)Cc1nc(COC(=O)CCNS(=O)(=O)c2ccccc2)cs1,-9.0,3.9,-3.9,-0.5,-9.5,-0.3,x,x
O=C(O)c1ccc(CSc2nc3ccccc3c(=O)n2-c2ccccc2)cc1,0.6,48.3*,5.6,58.0*,-18.0,26.2,0.5%,-2.6%
COc1ccc(-c2noc(CCC(=O)NCCN3CCN(c4ccccc4F)CC3)n2)cc1,-1.4,64.7*,-0.6,41.1*,-26.5,-31.6,-0.6%,17.7%
CCCCCCc1cc2cc(-c3nnc(-c4cc(OC)c(OC)c(OC)c4)o3)c(=O)oc2cc1O,-11.4,0.4,0.1,0.3,7.2,-9.7,x,x
O=C(Cn1ccc(C(F)(F)F)n1)N=Nc1c(O)[nH]c2ccccc12,-7.9,-9.6,4.9,-0.3,9.1,-7.5,x,x
CCOC(=O)C(NC(C)=O)(OCc1ccccc1)C(F)(F)F (stereo not drawn),-0.1,-7.3,1.0,67.4*,-19.9,4.0,1.1%,-3.5%
N#C/C(=C\c1ccc(-c2cccc(C(=O)O)c2)o1)c1nc2ccccc2[nH]1,30.6,x,x,x,x,x,x,x
O=C(O)c1cccc(CSc2ccc(Cl)cc2Cl)c1,-0.4,x,x,x,x,x,x,x
O=C(c1ccccc1)[C@@H]1[C@@H](C(=O)c2ccc(F)cc2)[C@@]2(C(=O)Nc3ccccc32)[C@H]2c3ccccc3C=CN12,10.9,-5.0,-4.1,56.7*,-20.4,1.2,-4.3%,-0.4%
CCCCN(C)C(=O)C1CCN(CC(C)c2ccccc2)CC1 (stereo not drawn),0.6,x,x,x,x,x,x,x
NC(=O)c1ccsc1NC(=O)COC(=O)c1ccc(Br)cc1,-5.9,x,x,x,x,x,x,x
COCCCn1c(C)cc(C(=O)Cn2cnc3c2c(=O)n(C)c(=O)n3C)c1C,-5.7,x,x,x,x,x,x,x
CCCc1cc(=O)[nH]c(SC(C)C(=O)NC)n1 (stereo not drawn),5.0,x,x,x,x,x,x,x
CC(Nc1ccc(S(N)(=O)=O)cc1[N+](=O)[O-])c1ccco1 (stereo not drawn),4.5,x,x,x,x,x,x,x
O=C(COC(=O)c1cc(=O)c2ccccc2o1)c1ccc(OC(F)F)cc1,-8.4,x,x,x,x,x,x,x
CCN(CC)S(=O)(=O)c1ccc(NC(=O)c2cc(C(=O)OC)cc([N+](=O)[O-])c2)cc1,-5.7,-0.3,3.4,46.4*,-19.3,5.3,9.0%,4.0%
CCN(C(=O)c1cnc(N2CCOCC2)c2ccccc12)c1cccc(C)c1,-2.4,x,x,x,x,x,x,x
O=C(NCC(=O)N1CCCCCC1)C1CCCN(S(=O)(=O)c2ccc(Cl)cc2)C1 (stereo not drawn),-7.6,x,x,x,x,x,x,x
COc1ccc(Nc2nc(N)nc(CN3CCN(c4ccc(F)cc4)CC3)n2)cc1,3.3,16.7,7.2,42.7*,-25.2,4.6,1.3%,10.6%
Cc1ccc(C2=C(O)c3ccccc3C(=O)C2=O)cc1,8.7,-2.5,-2.3,1.2,1.9,-8.3,x,x
CCOc1ccc(NC(=O)NCCN2CCN(c3ccccc3F)CC2)cc1,-0.7,78.8*,u,77.2*,-29.1,-8.1,u,u
O=C(Nc1ccc(C(F)(F)F)cc1[N+](=O)[O-])O[C@H]1[C@H](Cc2ccccc2)NS(=O)(=O)[C@H]2C[C@@H]3C=C[C@]12O3,2.9,-3.2,u,44.3*,-22.6,11.4,12.0%,13.2%
COc1ccc(-c2cc(C(=O)N3CCN(C(=O)C(=O)N4CCOCC4)CC3)c3ccccc3n2)cc1,-22.6,x,x,x,x,x,x,x
C=CCC1(Nc2c(CC)cccc2CC)CCCCC1,4.6,x,x,x,x,x,x,x
SMILES,LDHA inh,D2 antagonist,D2 ag-1,D2 ag-2,D2 PAM-1,D2 PAM-2,D3 arrestin ag,D2 ag-3
CC(O)CNc1nc(-c2ccco2)c2c(c1C#N)CCCC2 (stereo not drawn),6.2,x,x,x,x,x,x,x
Clc1nnc(NN=C2CCCC2)c2ccccc12,-1.7,1.9,-4.1,61.4*,-19.6,0.2,-3.5%,-6.7%
CC(Nc1ccc2oc(C(C)(C)C)nc2c1)C(=O)N1CCCC1 (stereo not drawn),14.6,x,x,x,x,x,x,x
Nc1c(Cl)ncnc1NCC(O)CO (stereo not drawn),-9.0,0.5,-2.1,-0.3,2.2,-0.8,-11.7%,-2.2%
O=C(O)COCC(=O)Nc1ccc(OCCc2ccccc2)cc1,-7.0,-0.2,-2.3,-0.3,-4.4,-2.7,-3.6%,2.4%
c1cc2c(cc1Cn1cnnn1)OCO2,-3.7,1.5,-2.6,0.2,-13.1,-16.2,x,x
O=C(Nc1ccnn1C1CCN(Cc2cc3ccccc3[nH]2)CC1)C1CCOC1 (stereo not drawn),x,28.1,x,41.6*,-22.0,x,-5.6%,0.1%
COc1cccc(CN2CCN(Cc3cc4ccccc4o3)CC2CCO)c1 (stereo not drawn),-0.3,14.3,3.5,43.3*,-10.3,-22.2,-0.9%,-2.6%
O=C(O)CCc1ccc(-c2ccc(Cl)cc2)n1CC(=O)O,-1.2,8.6,-3.3,-0.1,8.9,-3.5,x,x
COc1ccc(-c2c(C)c3c(n2C)C(c2ccccc2)Oc2ccccc2-3)cc1 (stereo not drawn),-22.9,x,x,x,x,x,x,x
CC(=O)Nc1ccc(SC2CCCCC2=O)cc1 (stereo not drawn),0.0,x,x,x,x,x,x,x
O=c1[nH]cccc1NS(=O)(=O)c1ccccc1Cl,59.8,x,x,x,x,x,x,x
O=C(CCS(=O)(=O)Cc1ccc(Cl)cc1)NCCCN1CCN(c2ccccc2F)CC1,-3.3,1.3,1.8,0.5,22.7,2.8,x,x
CCn1c(=O)c([N+](=O)[O-])c(NCC(O)c2ccccc2)c2ccccc21 (stereo not drawn),-2.2,-10.1,-3.5,-0.5,-18.7,-27.3,x,x
COc1ccc(C(=O)Nc2cc(Cl)ccc2-n2cncn2)c(OC)c1OC,-6.7,-12.4,1.7,2.3,-3.7,-0.4,20.1%,6.1%
Cc1ccc(CNC(=O)CCCn2c(C)c3cnn(-c4ccccc4)c(=O)c3c2C)cc1,-0.3,x,x,x,x,x,x,x
Cc1ccccc1-c1nc(CN2CCC(C(=O)O)CC2)c(C)o1,-4.9,18.0,-0.8,0.3,-3.8,-4.5,x,x
COc1ccc(/C(N)=N/OC(=O)c2ccc([N+](=O)[O-])c(C)c2)cc1OC,-0.4,-10.8,1.7,0.2,-3.6,-5.1,x,x
CC(=O)c1cc2c(O)c(O)ccc2o1,53.3,1.9,6.7,1.2,-6.8,12.7,u,8.5%
Fc1ccc(CNC(=S)NCc2ccccc2Br)cc1,9.0,x,x,x,x,x,x,x

# Screens deposited in PubChem BioAssay by National Center for Advancing Translational Sciences (NCATS).
